Source: PubChem
The list is not random: actives were taken first. Their share in the collection is about 7.4%.
ELG1 genotoxic – genotoxicity induction in ELG1-luciferase HEK293T cells; HEK293T ELG1-luciferase reporter, luminescence, 16 h; Potency, µM (doses to about 46 µM), for inactives: top-dose activity change, positive = activation, most hits filed as activators; actives 1.3% (n = 330,000); AID 504466; further: % of control where 0% means no effect; nearly all actives have a fitted effect of over 60% in size
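DMSO vehicle served as control against compound-treated ELG1-luciferase HEK293T cells; exposure lasted 16 hr at 37 °C and 5% CO2, followed by ONE-Glo luminescence detection after 30 min.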
FLuc counter – counter-screen for miR-21 project: firefly luciferase inhibitors or activators; actives 6.9% (n = 360,000); Potency, µM (doses to about 57.5 µM), for the others: at the highest dose activity change, negative = inhibition, actives largely listed as inhibitors; AID 588342; purified FLuc, Km substrates, luminescence inhibition;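 further: plate controls were vehicle for no effect and reference inhibitor for full effect; nearly all actives have a fitted effect of over 55% in size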
Target sequence (P08659 whole entry, looked up): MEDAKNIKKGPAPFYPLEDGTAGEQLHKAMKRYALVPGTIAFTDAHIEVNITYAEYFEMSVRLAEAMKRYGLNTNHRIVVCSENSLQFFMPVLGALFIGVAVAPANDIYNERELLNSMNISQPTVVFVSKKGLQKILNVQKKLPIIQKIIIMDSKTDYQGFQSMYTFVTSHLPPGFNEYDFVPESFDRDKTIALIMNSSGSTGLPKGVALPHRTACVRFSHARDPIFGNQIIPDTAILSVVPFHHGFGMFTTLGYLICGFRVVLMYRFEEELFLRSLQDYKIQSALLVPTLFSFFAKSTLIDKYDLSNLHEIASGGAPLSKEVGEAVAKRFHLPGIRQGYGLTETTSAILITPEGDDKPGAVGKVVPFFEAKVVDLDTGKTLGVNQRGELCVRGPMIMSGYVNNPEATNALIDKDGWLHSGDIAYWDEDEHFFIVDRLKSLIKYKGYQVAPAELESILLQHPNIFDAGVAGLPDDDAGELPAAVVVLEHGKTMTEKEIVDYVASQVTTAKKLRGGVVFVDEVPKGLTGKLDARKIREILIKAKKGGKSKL
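Biochemical qHTS of compounds, final roughly 60 µM downward over six points, against 10 nM purified firefly luciferase using Km concentrations of substrates (10 uM D-luciferin, 10 uM ATP) in Tris acetate pH 7.5 buffer; luminescence output.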
KinaseGlo FLuc – counter-screen: inhibitors of Kinase-Glo firefly luciferase; AID 1379; Kinase-Glo luciferase, ATP luminescence, 8 min; actives 0.28% (n = 200,000); Potency, µM (titrated, usually from 38.3 µM), inactives show at the top dose activity change, negative = inhibition, hits mostly inhibitors; Q27757; further: on the % scale 0 is the no-effect control and ±100 the full control effect; nearly all actives have a fitted effect of over 60% in size
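Luminescence was the read-out, taken after 8-minute incubation at ambient temperature. Luciferase turned over luciferin with 10 uM ATP in imidazole pH 7.2 buffer containing KCl, MgCl2, Tween 20 and BSA.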
SMN2 splice enh – increases expression of the SMN2 splice variant | actives 2.8% (n = 210,000) | Potency, µM (top dose mostly 46.1 µM), for inactives: at the highest dose activity change, positive = activation, usual class: activators | HEK293 SMN2-luciferase splicing reporter, luminescence, 30-36 h; further: % of control where 0% means no effect; nearly all actives have a fitted effect of over 55% in size
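HEK293 cells carry an SMN2 minigene-luciferase reporter in which exon 7 inclusion puts luciferase in frame. Cells were seeded at 2000 cells/well, attached for 10-12 hours, then exposed to compounds for 30-36 hours at 37C before ONE-Glo luminescence.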
Rab9 prom act – activates the Rab9 promoter. actives 2.8% (n = 320,000). Huh7 Rab9 promoter-luciferase reporter, luminescence, 24 h. Potency, µM (highest dose often 9.22 µM), inactives show at the top dose activation, negative = inhibition, actives largely listed as activators; further: % of control where 0% means no effect; nearly all actives have a fitted effect of over 60% in size
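Using Huh7 cells stably transfected with Rab9 promoter–luciferase, compounds were incubated 24 h at 37 °C, 5% CO2; luciferase luminescence was read 10 min after reagent addition.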
NPC1 promoter act – activators of NPC1 promoter; Huh7 NPC1 promoter luciferase reporter, 24 h; Potency, µM (doses to about 9.22 µM), inactives show top-dose activation, usual class: activators; actives 2.4% (n = 320,000); further: % of control where 0% means no effect; nearly all actives have a fitted effect of over 60% in size
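Luciferase expression driven by the NPC1 promoter was measured in stably transfected Huh7 cells after a 24 h compound incubation, using a luciferase reagent and a luminescence read.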
Active calls of the source: *; ? = inconclusive; / = no result shown. The call rests on the fitted dose curve; in most records, active means well fitted curve in the direction sought with a large enough effect; inconclusive means small, poorly fitted or top-dose-only effect, or another doubt; inactive means no such curve, though single readings can be large; an effect the other way counts as inactive or inconclusive. Potency means the concentration at half of the fitted maximal effect.

SMILES | ELG1 genotoxic | FLuc counter | KinaseGlo FLuc | SMN2 splice enh | Rab9 prom act | NPC1 promoter act
O=c1c2ccccc2cnn1-c1ccc(Br)cc1 | ? | 3.38µM* | -12.4% | 2.82µM* | 1.58µM* | 0.708µM*
CCOC(=O)c1cnc2c(C)cccc2c1Nc1cccc(C(=O)O)c1 | -0.1% | ? | / | / | -0.7% | 2.3%
O=C(Nc1nc2ccc(S(=O)(=O)N3CCCCC3)cc2s1)c1cccnc1 | -1.3% | ? | -2.5% | -6.9% | -4.3% | 3.8%
Nc1ccc2nc(-c3ccc(-c4nc5ccc(N)cc5[nH]4)cc3)[nH]c2c1 | -5.1% | -16.0% | / | / | -1.4% | -5.8%
Cc1ccc(-c2n[nH]c(=O)c3ccccc23)cc1S(=O)(=O)N(C)C | 2.7% | -0.9% | / | / | -0.1% | -1.0%
O=C(Nc1ccc(Cl)cc1[N+](=O)[O-])c1ccc2c(c1)OCCO2 | 4.11µM* | ? | / | / | 0.447µM* | 0.562µM*
O=C(Nc1ccc(F)cc1)c1ccc(CSc2ccccc2)o1 | 6.7% | 15.1µM* | -0.9% | -4.2% | 0.7% | -1.2%
O=C(COc1ccccc1)Nc1ccc(-c2nnc(-c3ccco3)o2)cc1 | 9.6% | 1.4% | 2.2% | 12.6µM* | 1.12µM* | ?
Cc1ccc2c(c1)N(CCC(=O)NCc1ccccc1Cl)C(=O)CO2 | / | 0.7% | / | 0.1% | / | /
COc1ccc(OC)c(NC(=O)c2cc3cccc(OC)c3oc2=O)c1 | / | -0.8% | / | 7.0% | / | /
Cc1cc(C)cc(NC(=O)NCCn2nnc3cc(S(=O)(=O)N(C)C)ccc32)c1 | / | -7.4% | / | / | / | /
COCCCNC(=O)C1=CCN(S(=O)(=O)c2ccc(OC)cc2)CC1 | 3.4% | 1.1% | / | / | -0.3% | -9.1%
COc1ccc(-n2cc(CN3CCCC3)c(-c3cccc(F)c3)n2)cc1 | -1.4% | ? | 0.7% | / | -6.0% | -3.2%
Clc1ccc(Cn2nc(-c3ccccc3)nc2-c2ccccc2)cc1 | 11.3% | 15.1µM* | -5.3% | ? | 22.6% | 22.4%
COc1ccc(N=C2C(=Nc3ccc(OC)cc3)N(c3ccc(N(C)C)cc3)C(=S)N2c2ccc(OC)cc2)cc1 | 10.2% | 1.4% | -3.0% | 2.6% | -2.8% | -1.5%
CSc1nc2cc3c(cc2n1C(=O)c1ccc(C)cc1)OCCO3 | 8.2% | ? | -0.6% | 7.1% | 15.6% | 3.3%
Cc1ccc(-c2cc(C(=O)Nc3ccc(S(=O)(=O)Nc4ncccn4)cc3)[nH]n2)c(O)c1C | 2.9% | 4.78µM* | / | / | 2.4% | -1.8%
COc1ccc(-c2cc(C(=O)N3CCN(c4ccccc4)CC3)no2)cc1 | ? | 6.75µM* | / | ? | ? | 2.82µM*
Cc1ccc(/C=N/NC(=O)NC2CCCCC2)o1 | 7.6% | -19.8% | 1.7% | -5.9% | 19.6% | 7.5%
O=c1c(Cc2ccc(Cl)cc2Cl)c(O)ccn1CCCN1CCOCC1 | -0.9% | -1.5% | 2.5% | 20.6% | 0.8% | -2.8%
COc1ccc(/C=C/c2ccncc2)cc1 | ? | 12µM* | -6.6% | ? | 2.82µM* | 3.55µM*
COc1ccc(C(=O)/C=C/c2ccc(N(C)C)cc2)c(OC)c1 | ? | 10.7µM* | / | / | -2.0% | -7.1%
Cc1csc2nc(-c3cccc(NS(C)(=O)=O)c3)cn12 | / | 26.9µM* | / | / | / | /
CCNC(=S)NNC(=O)c1cc(-c2ccc(OC)cc2)nc2ccccc12 | ? | 0.0757µM* | ? | 7.94µM* | ? | ?
COc1ccc(-c2csc(NC(=O)C3CC(=O)N(c4ccc5c(c4)OCCO5)C3)n2)cc1 (stereo not drawn) | -3.7% | -14.4% | / | / | -2.5% | -4.2%
COc1ccc(/C=C/C(=O)Nc2ccccc2C(=O)NCC(c2ccc(OC)cc2)N(C)C)cc1 (stereo not drawn) | 6.4% | 10.7µM* | / | / | 20.6% | 17.4%
Cn1cccc1C(=O)C(=O)Nc1cccc(Cl)c1Cl | ? | 2.39µM* | -17.7% | 25.1µM* | 21.6% | 4.8%
O=C(Nc1ccc(-c2cn3c(n2)SCC3)cc1)c1ccco1 | ? | 8.49µM* | / | / | 0.891µM* | 2.51µM*
O=C(NCc1ccco1)c1cc(=O)c2ccccc2o1 | -4.4% | -4.0% | 3.5% | 1.7% | -5.3% | -5.6%
